# Biological target: RDH8
# Experiment: pooled miR-30 sensor sort-seq; sequence = guide strand
# Conditions: shRNA
# Also: reference of the scale not given here.
row,Sequence,sensor-assay potency score (higher = more potent)
1,TTGAGCGTGGTCAGCGGCGAGT,-1.34
2,ATCGTTGAAGATGACACCCTGC,0.0457
3,TACAGCTGAGACACTGGGCCAC,0.00741
4,TTGAAGGCCAAGGTTGAGGAGG,-0.704
5,ATGAAGAGTCTGTTCATCCTTT,0.345
6,TCAAACTCGGTGACCACGGGGC,-0.118
7,TTCTGCATGGCAGCAAGGCTGA,-1.12
8,TTGACGAGACGGACAGCTCCGA,-0.0536
9,ATCACTGCACACGTCCAGCTGG,-0.715
10,TAGCGGATGTTGGTCTGTCGGC,-1.33
11,TCGAGTCGAGCTGATGACGTTG,-0.883

# Biological target: RECQL4
# Experiment: as above
# Conditions: shRNA
row,Sequence,sensor-assay potency score (higher = more potent)
1,TTGAAAACGTTTGCCTTGCAGC,-0.47
2,TTGGTTGTGACTGTGGCACCAC,0.278
3,TTCTGCTTCATGTTGAGCCGTA,0.124
4,AACAGCATCTGTGTCTTCCTCA,0.181
5,TATTTTCTCCAGAAGCGTCGGT,0.184
6,TTATTCTGCATTTTGGAGCCTC,0.116
7,TTCAGGAAACAAGACTCCTTGG,-0.807
8,TTTCTTCCGCCACTTCTGCTTC,-1.04
9,TTGTGGTGAAGGAACCAGTGGC,0.104
10,TTCTGCAGGACAGATTCCCGTT,-0.459
11,TAGCACAGCAAAGTCTCGATGG,-0.495
12,TAGAGTGGCAGCACGGTGGGGT,0.669

# Biological target: RELA
# Experiment: as above
# Conditions: shRNA
row,Sequence,sensor-assay potency score (higher = more potent)
1,TTGAGCTCGGCAGTGTTGGGGG,0.294
2,TAGCCATTGATCTTGATGGTGG,-0.637
3,TTTCCTACAAGCTCGTGGGGGT,-0.0432
4,TTCATCATCAAACTGCAGCTGC,0.151
5,TTACGTTTCTCCTCAATCCGGT,0.444
6,TTTCTGCACCTTGTCACACAGT,-0.991
7,TTTACGTTTCTCCTCAATCCGG,-0.69
8,TTCTATAGGAACTTGGAAGGGG,0.628
9,TTGGGGACAGAAGCTGAGCTGC,-1.1
10,TATCTGTGCTCCTCTCGCCTGG,-1
11,TTGTCGGTGCACATCAGCTTGC,-0.891
12,TCAATGATCTCCACATAGGGGC,-0.148

# Biological target: REPS2
# Experiment: as above
# Conditions: shRNA
row,Sequence,sensor-assay potency score (higher = more potent)
1,TAGTACTTTTCAAAGCTTGTTT,-0.389
2,TCGTTCTTGATGAACCTCCTTG,-0.785
3,TGTTCTTCTGTTATCCTCCAGG,-0.549
4,TTCTGTGATCTGGTGCAGCGTC,-0.566
5,TTCTTGATGAACCTCCTTGAGC,-1.27
